Potency and max response data for 25 compounds are collected here from PubChem BioAssay (NCATS).

In test [1] the target is T1, Hexokinase-4 (Homo sapiens) + Glucokinase regulatory protein (Homo sapiens) (UniProt P35557+Q14397). Briefly: qHTS assay for inhibitors of recombinant human GCK-GKRP interaction: ADP-Glo assay (AID 743206).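 Also: plate controls were DMSO plus enzyme for no effect and no enzyme for full effect.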 The essentials: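 Pin-transferred compounds meet a 15 nM GST-GCK/15 nM FLAG-GKRP/2 uM S6P mix (dispense concentrations). ATP is then added to 0.4 mM final with 5 mM glucose, and the reaction runs 60 min at room temperature. ADP is quantified luminescently.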
T1 sequence (P35557 whole entry, looked up): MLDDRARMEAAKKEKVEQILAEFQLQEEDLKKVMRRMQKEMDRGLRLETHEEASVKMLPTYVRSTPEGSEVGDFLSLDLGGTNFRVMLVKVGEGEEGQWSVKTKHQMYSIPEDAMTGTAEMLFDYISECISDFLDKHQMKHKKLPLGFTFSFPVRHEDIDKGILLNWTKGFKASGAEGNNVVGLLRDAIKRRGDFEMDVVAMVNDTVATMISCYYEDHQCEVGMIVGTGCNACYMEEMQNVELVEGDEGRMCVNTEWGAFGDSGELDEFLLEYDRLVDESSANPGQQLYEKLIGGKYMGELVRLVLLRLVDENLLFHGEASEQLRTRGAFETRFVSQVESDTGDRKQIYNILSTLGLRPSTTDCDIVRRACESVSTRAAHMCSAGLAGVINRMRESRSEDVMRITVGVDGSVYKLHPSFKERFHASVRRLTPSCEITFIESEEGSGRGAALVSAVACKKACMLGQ
T1 sequence (Q14397 whole entry, looked up): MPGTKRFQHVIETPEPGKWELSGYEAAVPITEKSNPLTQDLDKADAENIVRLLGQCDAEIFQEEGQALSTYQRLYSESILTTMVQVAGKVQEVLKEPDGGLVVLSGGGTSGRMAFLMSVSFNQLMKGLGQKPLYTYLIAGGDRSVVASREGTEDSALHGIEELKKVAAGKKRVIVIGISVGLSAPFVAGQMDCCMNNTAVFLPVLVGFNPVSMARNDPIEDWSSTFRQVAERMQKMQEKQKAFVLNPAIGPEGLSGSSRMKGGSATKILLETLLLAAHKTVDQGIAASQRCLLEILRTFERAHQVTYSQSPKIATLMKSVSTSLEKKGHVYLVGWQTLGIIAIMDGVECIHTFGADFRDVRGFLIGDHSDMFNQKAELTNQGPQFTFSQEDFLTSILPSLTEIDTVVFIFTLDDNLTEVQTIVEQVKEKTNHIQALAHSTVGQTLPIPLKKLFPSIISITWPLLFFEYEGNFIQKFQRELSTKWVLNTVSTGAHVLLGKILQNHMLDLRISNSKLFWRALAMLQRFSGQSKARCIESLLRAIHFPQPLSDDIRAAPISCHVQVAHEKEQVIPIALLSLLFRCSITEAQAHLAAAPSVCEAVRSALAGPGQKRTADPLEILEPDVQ

Test [2] addresses T1, Hexokinase-4 (Homo sapiens) + Glucokinase regulatory protein (Homo sapiens). The test can be described thus: qHTS assay for inhibitors of recombinant human GCK-GKRP interaction: HTRF assay (AID 743207).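 Also: 0% = DMSO with GCK present and -100% = DMSO wells lacking GCK.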 The method in brief: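 GST-GCK and FLAG-GKRP (5 nM each) were combined with 2 uM S6P in pH 7.1 Hepes/MgCl2/KCl/DTT buffer, then compound and anti-FLAG XL665/anti-GST K antibodies were added. After 60 min at room temperature, HTRF 665/615 nm emission was read.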
A general note: In qHTS, concentration-response curves come from the screen itself.

Test [3] is described as follows: qHTS Assay for Identifying Gametocytocidal Compounds (AID 743244).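 Also: % is scaled to controls: 0 for no effect and ±100 for the full control effect; actives lower the fluorescent signal which means gametocytes are killed.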 The conditions noted are these: P. falciparum 3D7 stage III-V gametocytes, alamarBlue, 72 h; max response: active compounds read low. The method in brief:
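Fluorescence at Ex 525/Em 598 nm, recorded 24 h after alamarBlue addition, reports residual metabolic activity of 3D7 gametocytes (stages III–V) following 72 h compound exposure at 37 °C, 5% CO2.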

Test [4] can be described thus: qHTS assay for measurement of the activity of small molecule inhibitors on Zika virus induced Caspase-3 activity in human iPSC derived neural progenitor cells (hNPCs) (AID 1224857). Also: % of control where 0% means no effect; nearly all actives have a fitted effect of over 65% in size. The essentials: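 Zika virus (2 FFU/cell) infection of human iPSC-derived NPCs, 6 h, following 1 h compound preincubation. Read-out: Caspase-Glo 3/7 luminescence.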
The nature of test [5]: qHTS assay for measurement of the activity of small molecule inhibitors on Zika virus induced Caspase-3 activity in human astrocytoma cells (AID 1224859).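 Also: plate controls were ZIKV-infected untreated cells for no effect and uninfected cells for full effect.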 The essentials: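 Caspase activation in ZIKV-infected SNB-19 cells (2 FFU/cell, 6 h) measured by Caspase-Glo 3/7 luminescence after 30 min RT; compound pre-incubated 1 h; normalised to uninfected and infected controls.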

A short description of test [6]: P-glycoprotein substrates identified in KB-8-5-11 adenocarcinoma cell line, qHTS therapeutic library screen (AID 1346987). Also: nearly all actives have a fitted effect of over 65% in size. Also: potency is read from the fitted curve at half-maximal effect. The essentials: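 Compounds are pinned in dose-response onto KB-8-5-11 cells (500 cells/well, colchicine-free medium) and left 72 h at 37 degree C. CellTiter-Glo luminescence then yields AC50 values.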
Test [7] can be described thus: NS1 protein of Zika virus - qHTS assay to identify small molecule inhibitors in human HEK 293 cells (AID 1347053).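 Also: series mostly up to about 46 µM; plate controls were infected untreated cells for no effect and uninfected cells for full effect; nearly all actives have a fitted effect of over 55% in size.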 The method in brief:
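In this cell-based screen, HEK 293 cultures received compound for one hour before Zika MR766 at MOI = 0.5. NS1 was quantified 24 hours later by TR-FRET, normalized to virus-free wells and infected wells.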

Test [8] can be described thus: Natriuretic polypeptide receptor (hNpr1) antagonism - Pilot counterscreen GloSensor control cell line (AID 1347045; calls by dose curve; also: series mostly up to about 38 µM; % is scaled to controls: 0 for no effect and ±100 for the full control effect). The method in brief: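 Control counterscreen: luciferase cGMP-biosensor HEK293 cells (no Npr1) received compound for 30 min at room temperature after GloSensor substrate loading. Luminescence was measured before and 20 min after soluble guanylyl cyclase activation by 50 uM nitroprusside.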
(A counterscreen serves to expose hits that act by an unwanted route or on another target.)

For test [9], the target named is Atrial natriuretic peptide receptor 1 (Homo sapiens) (UniProt P16066). Briefly: Natriuretic polypeptide receptor (hNpr1) antagonism - Pilot screen (AID 1347049; calls by dose curve;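 also: agonist-evoked cGMP luminescence read 20 min after hNppA addition; series mostly up to about 58 µM; % is scaled to controls: 0 for no effect and ±100 for the full control effect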). The essentials: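 cGMP-sensor HEK293/hNpr1 cells, 1500/well, plated overnight at 37C. 2% GloSensor reagent, 2 h RT. Compound (23 nL pin transfer) 30 min RT, baseline luminescence pre-read. 0.1 nM hNppA, 20 min RT, post-read.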
Sequence of Atrial natriuretic peptide receptor 1 (Homo sapiens) (P16066 whole entry, looked up): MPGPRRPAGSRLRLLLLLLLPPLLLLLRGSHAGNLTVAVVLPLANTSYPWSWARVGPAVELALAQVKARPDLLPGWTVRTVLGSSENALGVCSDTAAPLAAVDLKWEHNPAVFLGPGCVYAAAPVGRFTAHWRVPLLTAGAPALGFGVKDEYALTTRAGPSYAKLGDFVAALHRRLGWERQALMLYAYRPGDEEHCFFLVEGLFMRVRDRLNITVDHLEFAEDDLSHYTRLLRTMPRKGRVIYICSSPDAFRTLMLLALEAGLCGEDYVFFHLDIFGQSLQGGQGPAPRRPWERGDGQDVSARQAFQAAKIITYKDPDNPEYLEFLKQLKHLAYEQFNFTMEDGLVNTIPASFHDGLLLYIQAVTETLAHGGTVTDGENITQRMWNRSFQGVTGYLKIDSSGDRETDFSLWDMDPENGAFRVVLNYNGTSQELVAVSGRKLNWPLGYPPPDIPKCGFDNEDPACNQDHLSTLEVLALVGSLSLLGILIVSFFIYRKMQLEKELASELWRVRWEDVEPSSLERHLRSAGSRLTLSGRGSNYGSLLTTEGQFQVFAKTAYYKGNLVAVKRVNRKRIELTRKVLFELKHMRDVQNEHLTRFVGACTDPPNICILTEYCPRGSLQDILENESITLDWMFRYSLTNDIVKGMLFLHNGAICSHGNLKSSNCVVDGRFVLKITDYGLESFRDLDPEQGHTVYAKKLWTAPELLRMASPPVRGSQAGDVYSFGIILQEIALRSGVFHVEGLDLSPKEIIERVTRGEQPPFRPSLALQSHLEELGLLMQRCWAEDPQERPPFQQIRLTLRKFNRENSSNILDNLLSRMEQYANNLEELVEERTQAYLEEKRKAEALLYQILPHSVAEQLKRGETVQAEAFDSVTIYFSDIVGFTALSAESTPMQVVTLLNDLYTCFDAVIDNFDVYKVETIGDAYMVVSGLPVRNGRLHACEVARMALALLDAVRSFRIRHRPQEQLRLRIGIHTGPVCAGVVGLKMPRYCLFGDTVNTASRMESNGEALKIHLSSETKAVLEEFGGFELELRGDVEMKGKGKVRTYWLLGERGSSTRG

For test [10], the target named is Atrial natriuretic peptide receptor 2 (Homo sapiens) (UniProt P20594). Briefly: Natriuretic polypeptide receptor (hNpr2) antagonism - Pilot subtype selectivity assay (AID 1347050; calls by dose curve; also: % is scaled to controls: 0 for no effect and ±100 for the full control effect). The method in brief: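 Luminescence from a genetically encoded cGMP luciferase biosensor in hNpr2-expressing HEK293 cells is read before and 20 min after adding 1 nM hNppC. Test compounds, in interplate 1:5 titrations, are added 30-50 min ahead of the agonist.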
Sequence of Atrial natriuretic peptide receptor 2 (Homo sapiens) (P20594 whole entry, looked up): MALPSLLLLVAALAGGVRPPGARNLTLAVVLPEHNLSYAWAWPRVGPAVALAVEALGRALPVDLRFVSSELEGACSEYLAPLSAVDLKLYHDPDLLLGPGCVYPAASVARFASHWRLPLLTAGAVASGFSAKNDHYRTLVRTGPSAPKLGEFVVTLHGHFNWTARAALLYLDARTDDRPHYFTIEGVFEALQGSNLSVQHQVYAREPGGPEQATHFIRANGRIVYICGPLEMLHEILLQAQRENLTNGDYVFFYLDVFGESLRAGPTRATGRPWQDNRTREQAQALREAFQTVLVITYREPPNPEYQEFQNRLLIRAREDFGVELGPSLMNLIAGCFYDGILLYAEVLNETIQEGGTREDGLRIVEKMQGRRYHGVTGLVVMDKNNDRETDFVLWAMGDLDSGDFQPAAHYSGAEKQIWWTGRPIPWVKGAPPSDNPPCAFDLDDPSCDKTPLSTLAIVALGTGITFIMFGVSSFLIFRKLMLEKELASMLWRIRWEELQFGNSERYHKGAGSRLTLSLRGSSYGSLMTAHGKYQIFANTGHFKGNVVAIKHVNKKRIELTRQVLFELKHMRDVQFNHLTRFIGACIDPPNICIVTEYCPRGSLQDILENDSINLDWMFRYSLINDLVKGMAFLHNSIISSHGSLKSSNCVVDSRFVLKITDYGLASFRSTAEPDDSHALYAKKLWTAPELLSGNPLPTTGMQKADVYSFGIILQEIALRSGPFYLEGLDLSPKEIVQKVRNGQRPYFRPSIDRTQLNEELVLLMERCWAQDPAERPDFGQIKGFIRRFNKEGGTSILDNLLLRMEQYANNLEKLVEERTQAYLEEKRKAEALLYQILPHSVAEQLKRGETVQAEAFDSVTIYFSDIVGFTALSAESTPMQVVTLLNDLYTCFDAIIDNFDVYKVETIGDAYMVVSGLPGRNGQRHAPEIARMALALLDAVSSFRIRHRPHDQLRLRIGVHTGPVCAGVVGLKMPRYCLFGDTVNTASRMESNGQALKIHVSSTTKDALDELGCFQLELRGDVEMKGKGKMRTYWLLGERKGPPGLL

Test [11] in a line: P-glycoprotein substrates identified in KB-3-1 adenocarcinoma cell line, qHTS therapeutic library screen (AID 1346986). Also: % is scaled to controls: 0 for no effect and ±100 for the full control effect; nearly all actives have a fitted effect of over 60% in size. The essentials: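 In 1536-well format, 500 cells/well received pinned compound titrations and were incubated 72 h, 5% CO2. Viability was read by CellTiter-Glo; cytotoxic if AC50 < 10 uM and efficacy >50%.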

The structures appear in SMILES notation. Unmarked numbers belong to inactive results. Results filed as inconclusive are left out. Calls of active or inactive are those of the source. Unless noted, calls follow the shape of the dose curve; as a rule, active = well fitted curve in the direction sought with a large enough effect; inconclusive = small, poorly fitted or top-dose-only effect, or another doubt; inactive = no such curve, though single readings can be large; an effect the other way counts as inactive or inconclusive.

`CN(C)S(=O)(=O)c1ccc2c(c1)/C(=C/c1cc3c([nH]1)CCCC3)C(=O)N2`: the Potency entry in test [1], in test [2], in [4], in [5] and in [7] was “inactive” throughout. The max response in test [3] was -2.03%. In test [6], the Potency was 6.51 µM (active).

Consider `Brc1c(Br)c(Br)c2[nH]cnc2c1Br`, for which the Potency result in [1], in test [2], in [4], in [5], in test [8] and in test [9] was “inactive” throughout. Besides, the Potency entry in test [10] and in test [7] was “inactive” each time.

For the compound `C[C@](Cc1ccc(O)c(O)c1)(NN)C(=O)O`, the Potency entry in [1], in test [2], in test [4], in test [5], in [8] and in test [9] was “inactive” throughout. The Potency entry in [10] and in test [7] was “inactive” in each case.

In the case of `CCCn1c(=O)c(C)cn2nc(N)nc12`, the Potency entry in [1], in test [2], in test [4], in test [5], in test [8] and in [9] was “inactive” in each case. In addition, the Potency entry in test [10] and in [7] was “inactive” throughout.

As to `COc1ccccc1N1CCN(CCN(C(=O)c2ccc(F)cc2)c2ccccn2)CC1`, the Potency entry in test [1], in [2], in test [4], in test [5], in [8] and in test [9] was “inactive” each time. Also, the Potency result in test [10] and in test [7] was “inactive” throughout. For the same compound, in [3], the max response is 23.7%.

`C=CCN1CCc2c(cc(O)c(O)c2Br)[C@@H](c2ccccc2)C1`: the Potency result in [1], in [2], in test [4], in test [5], in test [8] and in test [9] was “inactive” in each case. Also, the Potency entry in test [10] and in test [7] was “inactive” throughout.

With `c1ccc(C(NCc2cccnc2)(c2ccccc2)c2ccccc2)cc1`, the Potency result in test [1], in test [2], in test [4], in [5], in test [8] and in test [9] was “inactive” throughout. Further, the Potency result in test [10] and in test [7] was “inactive” each time. In addition, the max response in test [3] is 16.7%.

In the case of `N#Cc1cc([N+](=O)[O-])c2sc(C(N)=O)[n+]([O-])c2c1`, the Potency entry in test [1], in test [2], in test [4], in test [5], in test [11] and in [6] was “inactive” in each case. Further, the Potency entry in test [10] and in [7] was “inactive” throughout.

As for `CSC(=N)N`, the Potency entry in test [1], in test [2], in test [4], in test [5], in test [8] and in [9] was “inactive” throughout. Moreover, the Potency result in test [10] and in test [7] was “inactive” each time.

Turning to `Cc1ccccc1/C=C/C1=NCCN1`, the Potency result in test [1], in test [2], in [4], in test [5], in test [8] and in test [9] was “inactive” in each case. In addition, the Potency result in test [10] and in test [7] was “inactive” in each case.

With `Cn1ccnc1`, the Potency result in [1], in [2], in test [4], in test [5], in [8] and in [9] was “inactive” throughout. Also, the Potency entry in test [10] and in test [7] was “inactive” each time.

Take `N[C@@H](Cc1c[nH]c2ccccc12)C(=O)O`: the Potency entry in test [1], in [2], in test [4], in test [5], in [8] and in [9] was “inactive” each time. The Potency result in test [10] and in [7] was “inactive” throughout.

For the compound `N=C(N)c1ccc(N)cc1`, the Potency result in [1], in test [2], in test [4], in [5], in test [8] and in test [9] was “inactive” each time. Further, the Potency entry in [10] and in test [7] was “inactive” throughout. The max response in test [3] was -4.7%.

As to `N=C(N)SCCc1cnc[nH]1`, the Potency entry in [1], in [2], in [4], in test [5], in [8] and in test [9] was “inactive” each time. For the same compound, the Potency result in test [10] and in test [7] was “inactive” each time. The max response in test [3] was 9.89%.

On to `CCCCCCN(CCCCCC)C(=O)Cc1c(-c2ccc(F)cc2)[nH]c2ccccc12`, for which the Potency result in test [1], in test [2], in test [4], in [5], in test [8] and in [9] was “inactive” in each case. The Potency result in [10] and in [7] was “inactive” in each case. For the same compound, the max response in [3] is 19.7%.

For `CN(CC[C@@H](Oc1ccc(C(F)(F)F)cc1)c1ccccc1)CC(=O)O`, the Potency entry in test [1], in test [2], in [4], in [5], in test [8] and in [9] was “inactive” throughout. Further, the Potency entry in test [10] and in [7] was “inactive” in each case. The max response in test [3] is 25.4%.

In the case of `O=C(c1ccc2c(c1)OCCO2)N1CCCCC1`, the Potency entry in test [1], in test [2], in test [4], in test [5], in [8] and in test [9] was “inactive” in each case. The Potency entry in test [10] and in [7] was “inactive” each time. For the same compound, the max response in test [3] was 22.1%.

Turning to `CCOC(=O)C12CC1/C(=N/O)c1ccccc1O2` (centres undefined), the Potency result in [1], in test [2], in test [4], in [5], in test [8] and in test [9] was “inactive” throughout. In addition, the Potency result in [10] and in test [7] was “inactive” each time. The max response in [3] was 0.715%.

`CCCCCCCCCC[Si](C)(C)CCC(=O)NC(Cc1ccc(C)cc1)c1ccccc1` (centres undefined): the Potency entry in test [1], in [2], in test [4], in test [5], in test [8] and in test [9] was “inactive” each time. The Potency entry in [10] and in test [7] was “inactive” throughout. The max response in [3] was 13.6%.

Regarding `CCCCC[C@H](CC(=O)NO)C(=O)N[C@H](C(=O)N1CCC[C@H]1CO)C(C)C`, the Potency entry in [1], in test [2], in test [4], in test [5], in [8] and in test [9] was “inactive” each time. Also, the Potency result in [10] and in test [7] was “inactive” each time. For the same compound, the max response in [3] is 14.1%.

`O=C(O)C1=CCCNC1`: the Potency result in [1], in test [2], in [4], in test [5], in [8] and in [9] was “inactive” throughout. In addition, the Potency result in test [10] and in test [7] was “inactive” in each case. Also, the max response in [3] was 15%.

`CN1CCC2(CCN3CCc4c(oc5ccccc45)C3C2)N(C)C1=O` (centres undefined): the Potency result in test [1], in test [2], in test [4], in [5], in [8] and in [9] was “inactive” in each case. In addition, the Potency entry in [10] and in [7] was “inactive” in each case. The max response in [3] was 28.4%.

Turning to `CCCCCCCCCCC/C=C\C(C)(C)/C=C\CCCC(=O)O`, the Potency result in test [1], in [2], in [4], in test [5], in [8] and in [9] was “inactive” in each case. The Potency entry in test [10] and in test [7] was “inactive” in each case. Moreover, the max response in [3] was 11.6%.

On to `N[C@@H](CCCC(=O)O)C(=O)O`, for which the Potency result in test [1], in [2], in test [4], in [5], in [8] and in test [9] was “inactive” throughout. Also, the Potency entry in test [10] and in [7] was “inactive” in each case. In addition, in test [3], the max response is 28.3%.

As for `CC(C)(CO)Cc1cc(C(C)(C)C)c(O)c(C(C)(C)C)c1`, the Potency entry in test [1], in test [2], in test [4], in test [5], in test [8] and in test [9] was “inactive” in each case. For the same compound, the Potency entry in test [10] and in [7] was “inactive” throughout. In test [3], the max response is 9.64%.
